The record followed here is PubChem BioAssay.

SMILES strings stand for the structures. Inconclusive results are not listed. Active and inactive are the calls of the source.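 How the source made its calls, unless noted: active means RAM network inhibition above 8.4% in each of two replicates, 3 SD over the compound average; inconclusive means above 8.4% inhibition in only one replicate; inactive means 8.4% inhibition or less in each replicate.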

Assay [1] can be described thus: Her2 expression decrease, cell viability multiplex – SKBR3 breast tumor cells, AlphaScreen, ATP viability, primary screen (AID 461;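 active means Her2 level under about 52% in both replicate screens, with viability over 70% of control, limit read from the data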;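 on Her2 level: lower value means less Her2 protein in the cells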;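 on viability: percent of carrier control wells set as 100% viability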). The settings on record: SKBR3 Her2 protein level, 18-24 h, measured here: SKBR3 viability, ATP luminescence, at 10 µM. A general note: Alpha assays give light when donor and acceptor beads are brought close together.
Assay [2] deals with Receptor tyrosine-protein kinase erbB-2 (Homo sapiens) (UniProt P04626). Described as above. The conditions noted are these: 18-24 h, at 10 µM, stronger effect = lower value.
Chain of Receptor tyrosine-protein kinase erbB-2 (Homo sapiens) (P04626 whole entry, looked up): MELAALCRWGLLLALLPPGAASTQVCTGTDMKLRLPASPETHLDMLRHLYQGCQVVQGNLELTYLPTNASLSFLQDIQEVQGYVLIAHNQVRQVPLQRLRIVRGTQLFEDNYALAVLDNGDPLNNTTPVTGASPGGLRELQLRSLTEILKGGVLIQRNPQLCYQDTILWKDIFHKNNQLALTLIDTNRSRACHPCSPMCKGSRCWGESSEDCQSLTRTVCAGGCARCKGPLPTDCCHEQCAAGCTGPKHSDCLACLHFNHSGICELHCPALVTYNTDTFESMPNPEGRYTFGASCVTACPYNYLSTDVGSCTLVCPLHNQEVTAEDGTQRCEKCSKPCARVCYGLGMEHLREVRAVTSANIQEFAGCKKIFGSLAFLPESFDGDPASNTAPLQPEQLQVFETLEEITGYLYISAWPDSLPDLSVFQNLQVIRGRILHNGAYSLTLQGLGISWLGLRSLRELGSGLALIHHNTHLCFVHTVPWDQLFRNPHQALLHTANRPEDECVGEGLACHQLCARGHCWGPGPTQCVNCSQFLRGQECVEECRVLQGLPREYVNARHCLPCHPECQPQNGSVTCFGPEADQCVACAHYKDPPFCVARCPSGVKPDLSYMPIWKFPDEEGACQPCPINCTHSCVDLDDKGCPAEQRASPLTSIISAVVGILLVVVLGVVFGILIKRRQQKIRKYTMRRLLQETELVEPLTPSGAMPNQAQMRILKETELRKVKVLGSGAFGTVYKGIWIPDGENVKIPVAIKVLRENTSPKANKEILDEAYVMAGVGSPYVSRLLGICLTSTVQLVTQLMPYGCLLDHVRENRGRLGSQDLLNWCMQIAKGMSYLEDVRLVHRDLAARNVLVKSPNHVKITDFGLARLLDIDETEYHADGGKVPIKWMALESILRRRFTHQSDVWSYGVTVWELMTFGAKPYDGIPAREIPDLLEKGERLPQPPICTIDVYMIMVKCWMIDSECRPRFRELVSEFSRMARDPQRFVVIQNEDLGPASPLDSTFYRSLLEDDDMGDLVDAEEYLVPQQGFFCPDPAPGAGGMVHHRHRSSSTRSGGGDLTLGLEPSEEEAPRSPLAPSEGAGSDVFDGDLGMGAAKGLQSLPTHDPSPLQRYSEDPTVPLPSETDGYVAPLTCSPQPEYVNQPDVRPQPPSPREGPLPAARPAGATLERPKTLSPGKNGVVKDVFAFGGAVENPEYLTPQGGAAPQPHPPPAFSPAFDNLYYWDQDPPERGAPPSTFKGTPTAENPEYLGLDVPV
A short description of assay [3]: reduced viability of SK-BR-3 breast cancer cells – cell-based, 24 h, human, pilot screen (AID 572;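 active means viability at or below 10% of carrier control in both of two separate runs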;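 further: compound exposure lasted between 18 and 24 h rather than exactly 24 h; 100% = carrier-treated control wells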). The conditions noted are these: SK-BR-3 viability, CellTiter-Glo luminescence, at 10 µM, stronger effect = lower value.
A short description of assay [4]: H69AR cell proliferation blockers – human, duplicate replicates, primary screen (AID 580;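 active means viability at or under a set limit in both replicates, limit being median viability minus 3 SD, cut at about 48% in these data, passing the limit was not always enough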;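 further: 100% = mean luminescence of untreated wells and 0% = no signal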). The settings on record: H69AR lung tumor cells viability, ATP luminescence, 72 h; at 10 µM; stronger effect = lower value.
Assay [5] is described as follows: MRP1 drug-resistance reversers in H69AR cells – cell-based, doxorubicin co-treatment, pilot screen (AID 601;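 active means viability loss from added drug above about 55%, and viability with drug at most 40%, in both replicates, limit read from the data, passing the limit was not always enough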). The conditions noted are these: CellTiter-Glo, 72 h, at 10 µM; for differential viability (reversal): stronger effect = higher value. Background: Cellular ATP, detected with luciferase, serves as a proxy for viable cell number.
The nature of assay [6]: yeast transport mutant growth inhibition pilot in 384-well plates, post-Golgi transport modulator project (AID 636; in the data active means inhibition above about 31%). The settings on record: absorbance 615 nm, about 18 h, stronger effect = higher value.
Assay [7] is described as follows: growth suppression of yeast trafficking mutant, preliminary HTS, modulators of trafficking downstream of Golgi apparatus project, 1536-format plate, OD 615 nm (AID 637; in the data active means inhibition above about 30%). The conditions noted are these: yeast transport mutant growth, absorbance 615 nm, 18 h; stronger effect = higher value.
A short description of assay [8]: S. cerevisiae growth inhibition in permissive medium (OD615), pilot counter-assay for S. cerevisiae lifespan shortening project, permissive growth control (AID 705;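 active means growth inhibition above 25% in both replicates, a cutoff set 3 SD above the mean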). The settings on record: OD615, 24 h, at 10 µM, stronger effect = higher value.
Assay [9] in a line: S. cerevisiae growth inhibition in restrictive medium, OD615, pilot screen, restrictive growth control, yeast lifespan reduction project (AID 706;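 active means growth inhibition above a set limit, 3 SD over mean compound inhibition, in both replicates, cut at about 43% in these data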;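 further: modified DeaD lifespan yeast strain shifted to restrictive glucose medium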). The conditions noted are these: OD615, 48 h, at 10 µM, stronger effect = higher value.
Assay [10] can be described thus: doxorubicin toxicity protection in MRP-1 cells – H69AR cells, CellTiter-Glo, duplicate, MRP-1 activator project, pilot screen (AID 807;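 active means viability increase at or above a cutoff of the median across tested compounds plus 3 SD, cut at about 8.5% in these data, passing the limit was not always enough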;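 further: compound pretreatment 18-22 h then 72 h combined with doxorubicin; 0% = doxorubicin alone and 100% = vehicle without doxorubicin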). The settings on record: H69AR viability with doxorubicin, CellTiter-Glo luminescence; at 10 µM; stronger effect = higher value.
Assay [11] can be described thus: viability of HCT116 without oncogenic beta-catenin – human colon tumor cells, pilot screen (AID 823;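 active means cell viability at or below a set limit in both duplicate runs, the limit being the all-compound median minus 4 SD, cut at about 23% in these data, passing the limit was not always enough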;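 further: 0% = wells killed by 20 µM Hyamine and 100% = untreated DMSO cell wells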). The settings on record: HCT116 beta-catenin knockout viability, CellTiter-Glo, 60 h; at 10 µM; stronger effect = lower value.
Assay [12] in a line: viability of PTEN-null HCT116 cells – cell-based, HCT116 clonal line, CellTiter-Glo, pilot screen (AID 824;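 active means viability at or below 27.92% in each of two runs, the all-compound median minus 4 SD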;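 further: 0% = 20 µM Hyamine control and 100% = vehicle cell control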). The settings on record: HCT116 PTEN-deleted viability, 60 h, at 10 µM, stronger effect = lower value.
Assay [13] can be described thus: RAM pathway blockade in budding yeast – dse1pr::URA3 reporter, 5-FOA selection, pilot screen (AID 869;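 active means inhibition over a set limit, the all-compound mean plus 3 SD, in both replicate runs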;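 further: 0% = DMSO wells with no growth and 100% = 10 µM 1-NA-PP1 with full growth; RAM network block rescues cells from 5-FOA so hits raise OD615 growth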). The settings on record: S. cerevisiae dse1pr::URA3 5-FOA growth, OD615, 2 d; at 10 µM; stronger effect = higher value; strain carries analog-sensitive mutant Cbk1 kinase.
Assay [14] can be described thus: RAM signaling pathway blockade in yeast – S. cerevisiae, Pdr1DBD-CYC8 efflux-inhibited sensitized strain, primary screen (AID 1298).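 Further: 0% = DMSO untreated cells without growth and 100% = 10 µM 1-NA-PP1 full growth; higher means more yeast growth rescued from 5-FOA killing.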 The settings on record: S. cerevisiae cbk1-as DSE1-URA3 strain, 5-FOA growth OD615, 2 d; at 50 µM; stronger effect = higher value.
The nature of assay [15]: HUVEC growth inhibition – cell-based, human, primary screen (AID 575;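 active means viability at or below 30% in both replicate assays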;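 further: 100% = median of untreated cell wells with 0.1% DMSO on each plate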). The settings on record: HUVEC proliferation, CellTiter-Glo luminescence, 72 h; at 10 µM; stronger effect = lower value.
Where [16] appears, read: H69AR cells + 2 uM doxorubicin, measured here: viability with 2 uM doxorubicin, stronger effect = lower value.
Setting [17] is: H69AR cells, compound alone cytotoxicity.

A word on the viability: it is a read-out of living cells in per cent, often relative to untreated cells. As usually defined, the inhibition is the change of the read-out against control, counted positive when it falls.

As for `Cc1ccccc1-c1nc(CN2CCC(C(=O)NC3CCN(Cc4ccccc4)CC3)CC2)c(C)o1`, the viability in assay [1] is 91%; in assay [3] it was 91% (inactive); in assay [4] it was 86.3% (inactive); in assay [5] (setting [16]) it was 79%; in [5] (setting [17]), 86.3%; in [11] it was 6.4% (active). Besides, in assay [12], the viability is 9.9% (active). Moreover, in assay [2], the Her2 level is 77.5% (inactive). Moreover, the differential viability (reversal) in assay [5] (H69AR cells + 2 uM doxorubicin) was 7.26% (inactive). The inhibition in assay [6] is -5.87% (inactive); in [7] it was 3% (inactive); in assay [13], 1.26% (inactive). Also, the growth inhibition in [8] is -8.2% (inactive); in assay [9], -3.5% (inactive). In addition, in assay [10], the viability increase is -7.96% (inactive). Further, the RAM network inhibition in [14] is 1.75% (inactive).
In the case of `COc1ccc(Nc2ncnc3c2cnn3-c2ccccc2)cc1OC`, the viability in assay [1] was 82.5%; in assay [3], 82.5% (inactive); in [15], 59.4% (inactive); in [5] (setting [16]), 73.7%; in [5] (setting [17]) it was 42.7%; in assay [11] it was 107% (inactive). Moreover, in assay [12], the viability was 97.7% (inactive). The Her2 level in assay [2] was 91% (inactive). Moreover, the differential viability (reversal) in [5] (H69AR cells + 2 uM doxorubicin) is -31% (inactive). Also, the inhibition in assay [6] was 0.27% (inactive); in assay [7], -9.33% (inactive); in [13] it was 0.635% (inactive). For the same molecule, the values for the growth inhibition in assay [8] and in assay [9] were -4.18% (inactive) and -24.4% (inactive), respectively. The viability increase in assay [10] was -0.97% (inactive). Further, the RAM network inhibition in [14] is 5.61% (inactive).
On to `CC1CCCCN1S(=O)(=O)c1ccc(NC(=O)c2cccs2)cc1` (configuration not stated), for which the viability in [1] was 73.5%; in assay [3], 73.5% (inactive); in assay [4] it was 85.5% (inactive); in assay [5] (setting [16]) it was 83.6%; in assay [5] (setting [17]), 85.5%; in assay [11], 76.2% (inactive). In addition, the viability in assay [12] was 82% (inactive). Also, the Her2 level in assay [2] was 83% (inactive). For the same molecule, the differential viability (reversal) in [5] (H69AR cells + 2 uM doxorubicin) is 1.84% (inactive). Besides, the results for the inhibition in assay [6], in assay [7] and in [13] were -1.17% (inactive), -13.2% (inactive) and 1.48% (inactive), respectively. For the same molecule, the growth inhibition in [8] is -8.63% (inactive); in assay [9], -13.5% (inactive). In assay [10], the viability increase was -4.32% (inactive). In addition, the RAM network inhibition in [14] is 0.93% (inactive).
For the molecule `C/C=C/COC(=O)c1[nH]c2c(c1C)C(=O)CC(c1ccc(N(C)C)cc1)C2` (configuration not stated), the viability in assay [1] is 92%; in [3], 92% (inactive); in assay [15] it was 62.4% (inactive); in [5] (setting [16]), 72.1%; in assay [5] (setting [17]), 41.9%; in [11], 60.6% (inactive). Moreover, the viability in assay [12] was 66.6% (inactive). Besides, in assay [2], the Her2 level is 94% (inactive). The differential viability (reversal) in [5] (H69AR cells + 2 uM doxorubicin) was -30.1% (inactive). The values for the inhibition in assay [6], in assay [7] and in assay [13] were 2% (inactive), 49.8% (active) and 1.9% (inactive), respectively. Besides, the values for the growth inhibition in assay [8] and in assay [9] were -10.2% (inactive) and -9.05% (inactive), respectively. In addition, in assay [10], the viability increase is -2.69% (inactive). Also, the RAM network inhibition in assay [14] is 4.88% (inactive).
Turning to `FC(F)(F)COc1nc(N2CCCCC2)nc(N2CCNCC2)n1`, the viability is 82% (inactive) in assay [3]; 98.8% (inactive) in [15]; 92.3% (inactive) in assay [4]; 77.4% in assay [5] (setting [16]); 92.3% in assay [5] (setting [17]); 85.5% (inactive) in assay [11]. Moreover, in [12], the viability was 84.5% (inactive). Further, the differential viability (reversal) in assay [5] (H69AR cells + 2 uM doxorubicin) was 15% (inactive). In addition, the inhibition was -4.86% (inactive) in [6], -4% (inactive) in [7] and 0.78% (inactive) in assay [13]. Also, the growth inhibition was 4.64% (inactive) in assay [8] and -3.79% (inactive) in assay [9]. Moreover, in [10], the viability increase is -3.4% (inactive). Besides, the RAM network inhibition in assay [14] is -2.05% (inactive).
For the molecule `OC1(c2cccc(C(F)(F)F)c2)CCN(c2ccc(-c3ccccc3)nn2)CC1`, the viability in [1] is 71.5%; in assay [3], 71.5% (inactive); in assay [15], 86.4% (inactive); in [5] (setting [16]), 61.9%; in assay [5] (setting [17]), 59%; in assay [11] it was 10.7% (active). In assay [12], the viability was 46.8% (inactive). The Her2 level in assay [2] was 78.5% (inactive). The differential viability (reversal) in [5] (H69AR cells + 2 uM doxorubicin) was -2.92% (inactive). Further, the figures for the inhibition in assay [6], in [7] and in assay [13] were 0.27% (inactive), 0.98% (inactive) and 1.11% (inactive), respectively. The growth inhibition is -3.31% (inactive) in [8] and -9.3% (inactive) in assay [9]. The viability increase in assay [10] is -8.34% (inactive). For the same molecule, the RAM network inhibition in assay [14] is 5.46% (inactive).
`Cc1ccc(N2C(=O)c3oc4ccccc4c(=O)c3C2c2cccc(O)c2)nc1` (configuration not stated): the viability in assay [3] was 102% (inactive); in assay [15] it was 59.1% (inactive); in [4] it was 91.8% (inactive); in assay [5] (setting [16]), 103%; in [5] (setting [17]), 91.8%; in assay [11], 73.1% (inactive). In addition, in assay [12], the viability is 71.7% (inactive). For the same molecule, the differential viability (reversal) in assay [5] (H69AR cells + 2 uM doxorubicin) is -11.7% (inactive). Moreover, the inhibition in assay [6] was 0.9% (inactive); in [7], 2.17% (inactive); in [13] it was 3.22% (inactive). For the same molecule, the growth inhibition in [8] is -6.7% (inactive); in assay [9] it was -3.53% (inactive). The viability increase in [10] is 1.12% (inactive). For the same molecule, in assay [14], the RAM network inhibition was 7.27% (inactive).
For the molecule `Cc1ccc2nc(NC(=O)Cn3cc4c(n3)CCCCC4)sc2c1`, the viability was 91.5% in [1]; 91.5% (inactive) in assay [3]; 93% (inactive) in [4]; 96.6% in assay [5] (setting [16]); 93% in [5] (setting [17]); 98.2% (inactive) in assay [11]. Also, the viability in assay [12] is 97% (inactive). Further, the Her2 level in [2] was 106% (inactive). The differential viability (reversal) in assay [5] (H69AR cells + 2 uM doxorubicin) is -3.56% (inactive). Further, the results for the inhibition in assay [6], in assay [7] and in assay [13] were 0.51% (inactive), -4.67% (inactive) and 2.76% (inactive), respectively. For the same molecule, the growth inhibition in assay [8] is -4.68% (inactive); in assay [9], 10.6% (inactive). Further, the viability increase in [10] is -3.78% (inactive). For the same molecule, the RAM network inhibition in [14] was 3.93% (inactive).
On to `O=C(Nc1nc(-c2ccncc2)cs1)C1COc2ccccc2O1` (configuration not stated), for which the viability in assay [1] is 83.5%; in assay [3], 83.5% (inactive); in assay [15], 67.2% (inactive); in [5] (setting [16]), 60.6%; in assay [5] (setting [17]), 64.8%; in assay [11] it was 85.3% (inactive). The viability in assay [12] is 83.9% (inactive). In [2], the Her2 level is 99.5% (inactive). Moreover, the differential viability (reversal) in assay [5] (H69AR cells + 2 uM doxorubicin) is 4.21% (inactive). Further, the figures for the inhibition in [6], in assay [7] and in [13] were 0.51% (inactive), -8% (inactive) and 0.095% (inactive), respectively. Moreover, the growth inhibition in [9] was 33.5% (inactive). Moreover, the viability increase in assay [10] was -5.71% (inactive). The RAM network inhibition in assay [14] is 7.12% (inactive).
Consider `C/C=C/COC(=O)c1[nH]c2c(c1C)C(=O)CC(c1ccco1)C2` (configuration not stated), for which the viability was 80.5% in [1]; 80.5% (inactive) in assay [3]; 24.4% (active) in [4]; 40.2% in assay [5] (setting [16]); 24.4% in assay [5] (setting [17]); 16.6% (active) in assay [11]. In addition, the viability in [12] was 19.8% (active). Besides, the Her2 level in assay [2] is 62% (inactive). The differential viability (reversal) in assay [5] (H69AR cells + 2 uM doxorubicin) is -15.9% (inactive). In addition, the inhibition was -2.67% (inactive) in assay [6], -3.28% (inactive) in assay [7] and 0.985% (inactive) in assay [13]. For the same molecule, the growth inhibition in assay [8] is -4.97% (inactive); in assay [9] it was -2.88% (inactive). Moreover, the viability increase in assay [10] is -4.93% (inactive). Further, in assay [14], the RAM network inhibition is 0.51% (inactive).
